From PubChem BioAssay
The full list was thinned out, with hits kept by preference.
AMA1 RON2 block = disrupts binding of P. falciparum AMA1 to RON2; AlphaScreen AMA1-biotinylated RON2 peptide binding; AID 720542; Potency, µM (top dose mostly 58.2 µM), without a hit: top-dose activity change, negative = inhibition, usual class: inhibitors; 360,000 compounds, 0.2% hits;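 note: potency is the fitted concentration of half-maximal effect; 0% = vehicle wells and -100% = peptide control; nearly all actives have a fitted effect of over 45% in size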
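AMA1 (3D7) with his tag at 25 nM final met compounds first, then biotinylated RON2 peptide at 25 nM; detection used donor plus acceptor beads, 10 µg/mL apiece, read by AlphaScreen after 30 min at room temperature.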
AmpC inh no detg = blocks E. coli AmpC beta-lactamase in detergent-free assay; AmpC nitrocefin hydrolysis, absorbance 480 nm, 0.0001% Triton; Potency, µM (top dose mostly 57.1 µM), for the others: at the top dose activity change, negative = inhibition, actives largely listed as inhibitors; 330,000 compounds, 0.52% hits; AID 485341;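 note: potency is the fitted concentration of half-maximal effect; plate controls were no compound for no effect and no enzyme for full effect; nearly all actives have a fitted effect of over 20% in size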
Target sequence (P00811 whole entry, looked up): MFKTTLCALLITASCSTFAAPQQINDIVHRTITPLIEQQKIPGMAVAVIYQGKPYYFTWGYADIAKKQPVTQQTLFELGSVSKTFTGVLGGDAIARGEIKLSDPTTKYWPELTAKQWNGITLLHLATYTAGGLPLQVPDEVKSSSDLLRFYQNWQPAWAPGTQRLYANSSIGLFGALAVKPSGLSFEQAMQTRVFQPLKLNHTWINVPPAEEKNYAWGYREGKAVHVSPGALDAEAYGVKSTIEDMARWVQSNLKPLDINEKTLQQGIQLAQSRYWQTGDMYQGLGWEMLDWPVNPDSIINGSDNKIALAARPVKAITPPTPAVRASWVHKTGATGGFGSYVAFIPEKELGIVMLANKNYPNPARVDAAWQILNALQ
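AmpC (5.3 nM in the dispensed reagent) in 20 mM phosphate pH 7.0 with 0.01% (detergent screen) or 0.0001% Triton X-100 was preincubated with compounds for 15 min at room temperature. Nitrocefin was then added from an 800 uM solution, and hydrolysis was followed at 480 nm.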
SARS PLP yeast = inhibitors of SARS-CoV papain-like protease in yeast; Potency, µM (highest dose often 32.9 µM), inactives show at the top dose activity, positive = growth rescue, actives largely listed as activators; AID 485353; 330,000 compounds, 0.19% hits; S. cerevisiae expressing SARS-CoV PLpro, growth rescue; calls by dose curve; note: potency is the fitted concentration of half-maximal effect; 0% is about no effect; nearly all actives have a fitted effect of over 55% in size
Shiga toxin inh = inhibitors of Shiga toxin in Vero cells. AID 2315. Vero cells, Shiga toxin protein synthesis inhibition reporter. 290,000 compounds, 9.2% hits. inhibition, % at 38.7 µM; in the data active = inhibition mostly above about 28%, no sharp cut-off; inactive = mostly below about 43%; note: 0% is about no effect
AmpC inh detg = AmpC beta-lactamase inhibition with detergent present; P00811; AmpC hydrolysis of nitrocefin, absorbance 480 nm, 0.01% Triton; Potency, µM (series often up to 114 µM), for the others: at the top dose activity change, negative = inhibition, most hits filed as inhibitors; 370,000 compounds, 0.041% hits;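 note: potency is the fitted concentration of half-maximal effect; 0% = no-compound wells and -100% = no-enzyme wells; nearly all actives have a fitted effect of over 25% in size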
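AmpC (5.3 nM in the dispensed reagent) in 20 mM phosphate pH 7.0 with 0.01% (detergent screen) or 0.0001% Triton X-100 was preincubated with compounds for 15 min at room temperature. Nitrocefin was then added from an 800 uM solution, and hydrolysis was followed at 480 nm.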
Cycloheximide cs = counter-screen hit for Shiga toxin inhibitors, cycloheximide. cell reporter, cycloheximide protein synthesis inhibition counterscreen. max response, %. 300,000 compounds, 12% hits. AID 2314; in the data active = max response mostly above about 13%, no sharp cut-off; inactive = mostly below about 14%; note: read at 38.3 µM for the half of the compounds with a filed dose; 0% is about no effect
An asterisk follows results filed as active; ? = inconclusive; · = no result shown; [ ] = remark or other dose. Unless noted, calls come from the whole dose curve; as a rule, active = well fitted curve in the direction sought with a large enough effect; inconclusive = small, poorly fitted or top-dose-only effect, or another doubt; inactive = no such curve, though single readings can be large; an effect the other way counts as inactive or inconclusive.

SMILES | AMA1 RON2 block | AmpC inh no detg | SARS PLP yeast | Shiga toxin inh | AmpC inh detg | Cycloheximide cs
C/C(=N\OCC(=O)OCC(=O)NCc1ccccc1)c1ccc2c(c1)OCO2 | -6% | -22% | -3% | · | -14% | ·
CC(SCc1ccccc1)C(=O)N/N=C/c1ccc2c(c1)OCO2 (stereo not given) | 2% | -24% | 3% | 24 | -2% | 8
CS(=O)(=O)N(Cc1ccccc1)c1ccc(C(=O)N2CCN(c3cccc(Cl)c3)CC2)cc1 | -2% | 116% | 2% | 42 | -8% | 22*
c1ccc(-c2nnsc2-c2nc3ccccc3[nH]2)cc1 | 17% | -41% | -7% | 43* | -3% | 23*
O=C(CCc1nc2ccccc2s1)OCC(=O)c1ccccc1 | -4% | -14% | 2% | 31 | -15% | 12*
O=C(CCS(=O)(=O)c1ccccc1)Nc1cccc(-c2nc3ccccc3s2)c1 | -10% | -23% | 24% | 79* | -4% | 57*
O=[N+]([O-])c1cc(S(=O)(=O)N2CCCC2)ccc1N/N=C/c1cccs1 | -6% | -7% | 7% | -2 | -2% | 11
COc1cccc(/C=N/NC(=O)c2ccc3nc[nH]c3c2)c1O | 72% | -16% | 0% | 31 | 3% | 0
O=C(NCCC1=CCCCC1)c1cc(COc2c(F)cccc2F)on1 | 5% | -22% | -1% | 18 | -10% | 8
Cc1ccc(C(=O)Nc2cccc(NC(=O)c3ccc(C)c([N+](=O)[O-])c3)n2)cc1[N+](=O)[O-] | 5% | -44% | -3% | 7 | -2% | 0
COc1cccc(/C=N/Nc2ccc(C(=O)O)cc2)c1O | 2% | -6% | -11% | -27 | 3% | -12
Nn1c(SCc2cc([N+](=O)[O-])cc3c2OCOC3)nnc1-c1ccccn1 | 24% | -4% | 0% | -4 | 5% | -1
Cc1ccc(CNC(=O)c2ccc(CSc3nc4ccncc4n3Cc3ccc(C)cc3)cc2)cc1 | · | · | · | · | -6% | ·
BrC(=C\c1ccccc1)/C=N/N1CCN(c2ccccn2)CC1 | -22% | -5% | -29% | 38* | ? | 40*
COc1ccc(CC(=O)N/N=C/c2sccc2C)cc1 | 9% | -21% | -3% | 24 | ? | 8
COc1ccccc1N=NC1C(=O)N(C(N)=S)N=C1C (stereo not given) | 55% | -9% | 9% | · | ? | 1
CCN(C[C@H]1N[C@@](Cc2ccccc2)(C(=O)OC)[C@H]2C(=O)N(Cc3ccccc3)C(=O)[C@@H]12)S(=O)(=O)c1ccccc1 | -15% | -2% | -5% | · | · | ·
COc1ccc(-c2noc(CSc3nnc(Cc4ccccc4)n3-c3ccccc3)n2)cc1OC | · | · | · | · | -2% | ·
COc1cccc(OCc2cc(C(=O)NCc3ccccn3)no2)c1 | 49% | -14% | -1% | 70* | 2% | 62*
Cc1cccc(C)c1-n1c(C)cc(/C=N/NC(N)=S)c1C | 3% | -21% | 10µM* | -4 | -10% | -2
COC(=O)c1cc(-c2cccc(OC)c2)n[nH]1 | 45% | -17% | 7% | 49* | 0% | 24*
CC1(C)OC2OC(COC(=O)c3ccccc3)C3OC(C)(C)OC3C2O1 (stereo not given) | -2% | 8% | 7% | 2 | -13% | 31*
O=C(COc1ccccc1[N+](=O)[O-])OCCCOC(=O)COc1ccccc1[N+](=O)[O-] | -8% | -9% | ? | -11 | 0% | -2
O=C(NCCCCCNC(=O)c1ccco1)c1ccco1 | 0% | -15% | 2% | -22 | 3% | 1
COc1ccc(-n2c(SCC(=O)NCc3cccs3)nc3[nH]ncc3c2=O)cc1 | 16% | -22% | 1% | 18 | 2% | -5
SMILES | AMA1 RON2 block | AmpC inh no detg | SARS PLP yeast | Shiga toxin inh | AmpC inh detg | Cycloheximide cs
CCOC(=O)c1sc(N/N=C/c2cccc(C)c2)nc1C | 33% | -16% | 9% | 16 | -13% | 16
CC1(c2ccc(OC(F)F)cc2)NC(=O)N(CC(=O)Nc2ccccc2)C1=O (stereo not given) | -2% | -13% | 1% | 72* | -3% | 19*
COc1ccc(C(=O)/C=C/Nc2ccc(C)cn2)cc1OC | 2% | 36% | ? | 75* | 4% | 38*
CC(C)=N/N=C(\N)SCc1ccccc1 | 0% | -39% | 2% | 60 | -5% | 19*
COc1ccc(N2CCN(c3nc4ccccn4c(=O)c3C=O)CC2)cc1 | -11%[11.6 µM] | -8% | 6% | 16 | ? | 13*
COc1ccc(-c2noc(CN(C(=O)c3ccc(OC(C)=O)cc3)C(C)C)n2)cc1OC | -4% | 115% | 0% | 15 | -4% | -1
O=C(Nc1ccon1)c1ccc2c(c1)OCO2 | 7% | -6% | -1% | 31* | 4% | 43*
Cc1ccc(C(=O)Nc2cccc(S(=O)(=O)N3CCOCC3)c2)cc1[N+](=O)[O-] | 2% | -28% | 0% | -2 | 2% | -2
COc1ccc(NC(=O)CCC(=O)c2cccs2)cc1S(=O)(=O)Nc1ccccc1Cl | -6% | -20% | 20% | 47* | -5% | 12
COc1ccc(NC(=O)O/N=C/c2ccc(Br)cc2)cc1 | -15% | -26% | 0% | 37 | -4% | 15
O=C(O)c1ccc(-c2ccccc2)[nH]1 | -17% | -21% | -6% | 17 | -11% | -2
COc1ccc(-c2cc(C(=O)Nc3cccc(Cl)c3)no2)cc1 | 1% | -24% | 2% | 85* | -1% | 42*
COc1ccccc1/C=C1\CCC(C2CCCC2)C1=O (stereo not given) | 12% | -25% | 5% | 43* | -2% | 34*
FC(F)(F)c1cccc(-c2cncc(N3CCN(CCN4CCCC4)CC3)n2)c1 | 3% | · | · | · | · | ·
O=C(c1cccc([N+](=O)[O-])c1)N1CCCC(C(=O)N2CCCCCC2)C1 (stereo not given) | -14% | -5% | 2% | 21 | 6% | -2
CCN(CC)C(=O)CSc1nc2ccccc2c(=O)n1Cc1ccco1 | · | · | · | · | -5% | ·
O=C(NCCSc1c(-c2ccccc2)[nH]c2ccccc12)c1cc2ccccc2oc1=O | ? | -43% | -9% | -5 | -4% | -4
Cc1cc(N)n2nc(C)c(-c3ccc(Cl)cc3)c2n1 | -8% | -2% | -6% | 6 | -1% | 8
COc1ccc(/C=C/C(=O)c2cc3c(cc2N)OCO3)cc1 | ? | -31% | -23% | 80* | -9% | 33*
O=C(NC(=S)N1CCN(C/C=C/c2ccccc2)CC1)c1ccco1 | 74% | 17% | 1% | -3 | -2% | -1
O=C(NC(N1CCOCC1)C(Cl)(Cl)Cl)c1ccco1 (stereo not given) | -12% | -17% | -2% | 128* | 2% | 70*
Cc1cc2oc(C(=O)N(Cc3ccccc3)C3CCS(=O)(=O)C3)c(C)c2cc1C (stereo not given) | ? | 61% | -2% | -3 | -11% | -2
O=C1c2ccccc2NC2CCCCCN12 (stereo not given) | 27% | -9% | -10% | 2 | -3% | 5
